Laboratory results from PMC7819943, “Rice protein-binding microarrays: a tool to detect cis-acting elements near promoter regions in rice”.
In all, about 68,000 sequences were measured (“fluorescence intensity (a.u.)”: median about 9,100, highest 2% from about 16,000 on). Only a selection was taken, and the highest values are over-represented in it overall.

target: OsWRKY34 (Oryza sativa, UniProt Q0JBA9 1-250); experiment: protein-binding microarray (RPBM); PBS, 2% BSA, 51.3 ng/ul salmon testes DNA, 50 uM zinc acetate, 200 nM TF, 25 C, 1 h; high values mean tight binding; conditions: protein: recombinant; tags: N-terminal polyhistidine and DsRed monomer fusion (pET32a); label: CyDye5-dUTP incorporated in the synthesized complementary strand; 3' TTTTT single-stranded linker to array surface; dsDNA, one strand shown
Sequence (Q0JBA9 entry or part of it): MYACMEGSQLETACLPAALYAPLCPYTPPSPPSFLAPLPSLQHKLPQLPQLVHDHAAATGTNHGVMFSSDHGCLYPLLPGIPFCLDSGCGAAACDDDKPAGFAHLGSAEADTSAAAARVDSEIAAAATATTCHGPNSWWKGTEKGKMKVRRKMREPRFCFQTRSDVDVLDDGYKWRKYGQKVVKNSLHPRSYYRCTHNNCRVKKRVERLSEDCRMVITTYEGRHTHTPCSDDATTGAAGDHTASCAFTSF
Summary of the method: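 Transcription factors, each fused N-terminally to a polyhistidine tag and DsRed, were expressed in E. coli BL21-CodonPlus and purified on Ni–NTA. A custom Agilent array was made double-stranded by primer extension with Cy5-dUTP and blocked with 2% BSA. It was incubated with 200 nM protein in PBS, 2% BSA, salmon testes DNA and 50 µM zinc acetate at 25 °C for 1 h, then washed. The binding signal is per-feature fluorescence intensity (arbitrary units) read on an Axon 4000B scanner.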

| Sequence | binding signal |
| --- | --- |
| GCGCTACTTCGCTCGACCACCCGCCCGCCTTCCACTGCCACGGAGTCACCTAGTGCAG | 8550 fluorescence intensity (a.u.) |
| GGTTTTTTTCCCGCTTATCCCACTTCTAGTCTATCTTTTTCGGAGTCACCTAGTGCAG | 19300 fluorescence intensity (a.u.) |
| CGTTGGATAATCTCTAGTACATGTATATACATTTGGCTCTCGGAGTCACCTAGTGCAG | 8220 fluorescence intensity (a.u.) |
| GTTGGGGAGCGGGGTGTGTGTGCCAGGCGCTCGGGCGGGGCGGAGTCACCTAGTGCAG | 19500 fluorescence intensity (a.u.) |
| AAGGCTTATCACTTCGATTTTTATTTTAGTCCTTGTACTTCGGAGTCACCTAGTGCAG | 8460 fluorescence intensity (a.u.) |
| ACTACAGTCCCTCGCCATGCATGCGCCGTCAGATGTCCAACGGAGTCACCTAGTGCAG | 11500 fluorescence intensity (a.u.) |
| TTCCACGGTTTTCTTTTTTCGGTTTTTATCTTTTCTTTTTCGGAGTCACCTAGTGCAG | 13200 fluorescence intensity (a.u.) |
| TTAGTTTTGTTAGATCGTCGATTTTGATTAGTGCGTTTGACGGAGTCACCTAGTGCAG | 9190 fluorescence intensity (a.u.) |
| TCCTCGCGTTCTTTTTCTCCACCGAGACCACCGGCGCTCTCGGAGTCACCTAGTGCAG | 9050 fluorescence intensity (a.u.) |
| TTGCTCTTGTTAATGTTTGGCTTTCTTCTTCTTCTGCTGCCGGAGTCACCTAGTGCAG | 8600 fluorescence intensity (a.u.) |
| ATATATATATATATATATATATATATATATATAGGGACAGCGGAGTCACCTAGTGCAG | 9530 fluorescence intensity (a.u.) |
| ATGTTGTCGTGTATCATTTGTTTTTCTTATGTTATTTTCTCGGAGTCACCTAGTGCAG | 10700 fluorescence intensity (a.u.) |
| CCCCACATTTTCTTTCACCTTCTCTTCCATTCCACCTCTCCGGAGTCACCTAGTGCAG | 10100 fluorescence intensity (a.u.) |
| GACCTTTTTTTCTTTTCTTCTTTGTTCTTTGTTGTTCTCTCGGAGTCACCTAGTGCAG | 10700 fluorescence intensity (a.u.) |
| ACTCCTCTTCTCTTCATTTTCTTCTTCCCCTGTGCTTCTCCGGAGTCACCTAGTGCAG | 10900 fluorescence intensity (a.u.) |
| ATTATTTTTGGTTGTTCTATTTATTTTCTTAAAATAATTCCGGAGTCACCTAGTGCAG | 11300 fluorescence intensity (a.u.) |
| GGGCGCCGGTATGCTTCTTCCATTCCACCTATGTGTTTCTCGGAGTCACCTAGTGCAG | 9490 fluorescence intensity (a.u.) |
| GTGATGTGCTGCAACCTCGCCGCCAGCCGCGCCCTGTGCGCGGAGTCACCTAGTGCAG | 8560 fluorescence intensity (a.u.) |
| CTATTATAGCGTGTCGGACACTGACTCCTCCCATGTTCCTCGGAGTCACCTAGTGCAG | 11100 fluorescence intensity (a.u.) |

| Sequence | binding signal |
| --- | --- |
| CTCACAGTAAGCTTGTCCAACAGATCCATTCCTAACCTACCGGAGTCACCTAGTGCAG | 8140 ± 110 fluorescence intensity (a.u.) |
| GGCTAGGTTGTGCGCGCCCTTCTCGATGTAGCAATAGCAACGGAGTCACCTAGTGCAG | 8520 fluorescence intensity (a.u.) |
| CTCTGCACGTTTCTTTCCCCTAACAAATACATGTACACACCGGAGTCACCTAGTGCAG | 9590 fluorescence intensity (a.u.) |
| GAAAATATCTGAAAGATACCGTTTGTCGTACTCCTTTTCTCGGAGTCACCTAGTGCAG | 9000 fluorescence intensity (a.u.) |
| ACCACCGCCGCGGCGGCGTCGCCCACGCCGTGCCGCCCCGCGGAGTCACCTAGTGCAG | 8160 fluorescence intensity (a.u.) |
| GGGAGGGGAGGACGGCGACGGCGGCGGCGGCGGGGTGTGGCGGAGTCACCTAGTGCAG | 10800 fluorescence intensity (a.u.) |
| TCTTATATGTTATGCAAGTATGTTTCTATCTCGTATCTTCCGGAGTCACCTAGTGCAG | 16500 fluorescence intensity (a.u.) |
| CGCCGTTGACTTTTTTAAATATGTTTGACCGTTCGTCTTACGGAGTCACCTAGTGCAG | 39400 fluorescence intensity (a.u.) |
| AGGCCATCATCACTTTAGTCTTATTTTCGTCACCATCATCCGGAGTCACCTAGTGCAG | 10300 fluorescence intensity (a.u.) |
| GAGTTCGGCCTTTCCGGTTTCCGGTTGTGTTGTGAGGAGTCGGAGTCACCTAGTGCAG | 10600 fluorescence intensity (a.u.) |
| TCTCTTCCGGTCGGAAGCTTGCTTTCCTTTTCTTCTTCTTCGGAGTCACCTAGTGCAG | 8360 fluorescence intensity (a.u.) |
| TTTGCAGGTTTCGTTTGCATTTGCGGGGCGGGCATATATGCGGAGTCACCTAGTGCAG | 21600 fluorescence intensity (a.u.) |
| GGTAGACGGCGTCGTACCCGTCCTCCTCGCCGGACCGCATCGGAGTCACCTAGTGCAG | 8840 fluorescence intensity (a.u.) |
| GGGTCTAACTCTAAGAGTATTGGGTACCCCTTATCGTTAACGGAGTCACCTAGTGCAG | 8360 fluorescence intensity (a.u.) |
| ACGGGGATGACTCCGATGACTCTCCTGGCCTCGCCGCCTCCGGAGTCACCTAGTGCAG | 8120 fluorescence intensity (a.u.) |
| GCTCCCTGCTGCCATATCCTATCATCTCCTCTCTTCCTCTCGGAGTCACCTAGTGCAG | 8540 fluorescence intensity (a.u.) |
| CTCTAATTTTCTTTGCGTGTTCCATCATCAATATGGTATTCGGAGTCACCTAGTGCAG | 10700 fluorescence intensity (a.u.) |
| AGTGGATGAGTTTGAGTTTTAGGATTTAGTGGGGTATTATCGGAGTCACCTAGTGCAG | 15100 fluorescence intensity (a.u.) |
| GTTCTCACACTTCAGATTGTTATGTTTGGCTATGCTGTCTCGGAGTCACCTAGTGCAG | 9600 fluorescence intensity (a.u.) |

| Sequence | binding signal |
| --- | --- |
| TGGTACTGCGTGCGGTGGGGTAGGAGTAGGAGGTTTCTTTCGGAGTCACCTAGTGCAG | 16600 fluorescence intensity (a.u.) |
| CAGCAGCGGCGGCGGCGGCGGCGGCGGGGTGGTGGAACCTCGGAGTCACCTAGTGCAG | 9080 fluorescence intensity (a.u.) |
| CGTTCTCTCTCTCCTAGAACCACAGTTCAACCACTGTTTCCGGAGTCACCTAGTGCAG | 8580 fluorescence intensity (a.u.) |
| ATCCATCTTCTTCTTCTTTCTTTCTTTTCTTCCTCTTCTTCGGAGTCACCTAGTGCAG | 10400 fluorescence intensity (a.u.) |
| ACTCCATTTACGGGCAACTCTTGCTTGCGCAACGGGCCTTCGGAGTCACCTAGTGCAG | 8790 fluorescence intensity (a.u.) |
| TCTTAGACGGTCCTGACTCGAGGCCCATATATATGCTGGGCGGAGTCACCTAGTGCAG | 19900 fluorescence intensity (a.u.) |
| TCCGTTTCGTTTTATTTGACACCGTTGACTTTTTAGCACACGGAGTCACCTAGTGCAG | 19500 fluorescence intensity (a.u.) |
| CGTCGAACGTCCACTACCATCCTCTTGTTAATCCCGCAAACGGAGTCACCTAGTGCAG | 8060 fluorescence intensity (a.u.) |
| ACGCTGCCGTCTCATTTCGCTTTCGTAGAACTTGCTCCAGCGGAGTCACCTAGTGCAG | 8500 fluorescence intensity (a.u.) |
| TGTTTGCTGCTGCTGCTGCTCTGCTTTTCTCTTTTTTCTTCGGAGTCACCTAGTGCAG | 9490 fluorescence intensity (a.u.) |
| TAGCACTAAAACGAGAGGCCTTTTGATTTAGATTTTGCCACGGAGTCACCTAGTGCAG | 21900 fluorescence intensity (a.u.) |
| GTGTTTCCCATGGTTTGCACCAGTCTCCTCTGATGCAGTCCGGAGTCACCTAGTGCAG | 26400 fluorescence intensity (a.u.) |
| CTACTATACGTCGATGGGGAGGGAGGGAGGGTGGCTGTAGCGGAGTCACCTAGTGCAG | 26400 fluorescence intensity (a.u.) |
| GGGCGACAAGCACGCGTATACCCATCTATCATCCCGCTCCCGGAGTCACCTAGTGCAG | 8390 fluorescence intensity (a.u.) |
| GGGTTTTTTATATACTGGTAAATATTCGCTACCGTATTCGCGGAGTCACCTAGTGCAG | 9130 fluorescence intensity (a.u.) |
| TTTTTATACTGTTGGTACATATTCAAATTTGTCAAACATTCGGAGTCACCTAGTGCAG | 8960 fluorescence intensity (a.u.) |
| AAATCCCCTTGTTACCGCGCGTTGTTTGGTTGTACCGCGCCGGAGTCACCTAGTGCAG | 16600 fluorescence intensity (a.u.) |
| AGCCTACCAGCTGCACCGCAAATGCCGTGTACTGCTTTCTCGGAGTCACCTAGTGCAG | 8340 fluorescence intensity (a.u.) |
